Records with an inconclusive call do not appear. The source made the active and inactive calls. How the source made its calls, unless noted: active means hit-call score of the fitted dose curve at least 0.9, where 1 is the maximum; inactive means score below 0.9.
What was measured:
[1] = read-out: Monokine induced gamma interferon (MIG), CXCL9 (gene 4283); assay: BSK_3C_MIG: BioMAP Diversity Plus: 3C Assay for Monokine induced gamma interferon (MIG) Biomarker Activity (AID 2283021); conditions: primary human endothelial cells (HUVEC); actives raise or lower the signal;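 on AC50: MIG protein level measured by immunoassay in the treated endothelial cultures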
How it was run: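 ELISA measurement of MIG in human umbilical vein endothelial cells 24 h after treatment. Cytotoxicity tracked by SRB staining in parallel cultures; gain or loss of signal fitted relative to DMSO.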

[2] = molecular target: human Vitamin D Receptor (VDR), VDR (gene 7421) (UniProt P11473); assay: ATG_VDR_TRANS: Attagene TRANS-FACTORIAL HepG2 Assay for human Vitamin D Receptor (VDR) (AID 2283022; active means hit-call score of the fitted dose curve at least 0.9, where 1 is the maximum)
How it was run: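 Transactivation by an exogenous VDR-Gal4 chimera in transiently transfected HepG2 cells was measured as reporter transcript level 24 hours after chemical treatment. RT-PCR products were analysed by capillary electrophoresis and fitted in the positive direction relative to DMSO.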

[3] = BSK_3C_SRB: Viability Assessment in the BioMAP Diversity Plus: 3C Assay (AID 2283023); conditions: primary human endothelial cells (HUVEC);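 further: fitted both ways against DMSO so a hit may be signal rise or drop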
How it was run: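 Cytotoxicity readout in parallel HUVEC 3C cultures: after 24 h compound exposure, cells fixed with 10% TCA, stained with 0.1% SRB and read at 560 nm. Gain or loss relative to DMSO fitted.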

[4] = read-out: Matrix Metallopeptidase 1 (MMP1), MMP1 (gene 4312); assay: BSK_BE3C_MMP1: BioMAP Diversity Plus: BE3C Assay for Matrix Metallopeptidase 1 (MMP1) Biomarker Activity (AID 2283024); conditions: primary human bronchial epithelial cells; actives raise or lower the signal
How it was run: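 ELISA measurement of MMP-1 after 24 h compound exposure of primary human bronchial epithelial cells. Changes in either direction fitted relative to DMSO; parallel SRB staining checked overt cytotoxicity.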

[5] = BSK_3C_Vis: BioMAP Diversity Plus: 3C Assay for Morphology Visualization (AID 2283025); conditions: primary human endothelial cells (HUVEC);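 further: fitted both ways so gain or loss versus DMSO counts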;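 on AC50: light microscopy image of cell morphology used as background control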
How it was run: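 Light-microscopy visualization of HUVEC cultures at 24 h post-treatment, with DMSO as baseline for bidirectional fitting.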

[6] = read-out: Pselectin, SELP (gene 6403); assay: BSK_4H_Pselectin: BioMAP Diversity Plus: 4H Assay for Pselectin Biomarker Activity (AID 2283026); conditions: primary human endothelial cells (HUVEC); actives raise or lower the signal
How it was run: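 ELISA of surface P-selectin on HUVEC, 24 h after dosing, with parallel SRB staining (0.1% after 10% TCA fixation, 560 nm) for overt cytotoxicity. Activity fitted in both directions relative to DMSO.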

[7] = BSK_4H_SRB: Viability Assessment in the BioMAP Diversity Plus: 4H Assay (AID 2283027); conditions: primary human endothelial cells (HUVEC);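 further: cells exposed to compound for 24 h before staining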;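 on AC50: curves fitted both ways versus DMSO so AC50 may be loss or gain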
How it was run: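 Cytotoxicity readout: sulforhodamine B (0.1%) staining of total protein after 10% TCA fixation, measured at 560 nm in human umbilical vein endothelium at 24 h. DMSO set the baseline; fitting was bidirectional.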

[8] = BSK_BE3C_SRB: Viability Assessment in the BioMAP Diversity Plus: BE3C Assay (AID 2283028); conditions: primary human bronchial epithelial cells;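 on AC50: fitted both ways so AC50 may mark signal gain or loss versus DMSO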
How it was run: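 Cytotoxicity read-out: SRB (0.1%) staining of TCA-fixed (10%) human lung bronchial epithelial cells, absorbance 560 nm, 24 h post-dosing. Curves fitted both directions relative to DMSO.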

[9] = read-out: Thrombomodulin, THBD (gene 7056); assay: BSK_3C_Thrombomodulin: BioMAP Diversity Plus: 3C Assay for Thrombomodulin Biomarker Activity (AID 2283029); conditions: primary human endothelial cells (HUVEC); actives raise or lower the signal
How it was run: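 ELISA measurement of thrombomodulin on HUVEC surface 24 h after chemical dosing; activity fitted in both directions relative to DMSO vehicle.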

[10] = read-out: Urokinase-type plasminogen activator receptor (uPAR), PLAUR (gene 5329); assay: BSK_4H_uPAR: BioMAP Diversity Plus: 4H Assay for Urokinase-type plasminogen activator receptor (uPAR) Biomarker Activity (AID 2283030); conditions: primary human endothelial cells (HUVEC); actives raise or lower the signal
How it was run: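 uPAR level read by ELISA on HUVEC cultures (BioMAP 4H) 24 h post-dosing, analyzed for gain or loss relative to DMSO. Parallel SRB staining assessed overt cytotoxicity.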

Measured: AC50

human Vitamin D Receptor (VDR), VDR (gene 7421), sequence (P11473 whole entry, looked up, the tested form may be a part): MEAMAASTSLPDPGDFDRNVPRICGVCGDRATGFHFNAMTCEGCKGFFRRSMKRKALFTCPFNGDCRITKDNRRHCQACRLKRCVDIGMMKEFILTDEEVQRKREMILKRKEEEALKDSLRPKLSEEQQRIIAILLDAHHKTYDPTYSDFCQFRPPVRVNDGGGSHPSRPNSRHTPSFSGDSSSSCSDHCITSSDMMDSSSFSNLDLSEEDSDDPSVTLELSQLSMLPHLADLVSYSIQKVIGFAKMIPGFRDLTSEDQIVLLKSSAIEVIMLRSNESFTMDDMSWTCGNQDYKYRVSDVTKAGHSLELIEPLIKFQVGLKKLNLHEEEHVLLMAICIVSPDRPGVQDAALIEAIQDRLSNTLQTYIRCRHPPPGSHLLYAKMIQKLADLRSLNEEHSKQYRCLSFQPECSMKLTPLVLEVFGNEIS

CCCCCc1ccc(N)cc1
inactive: [1] | [2] | [4] | [5] | [6] | [8] | [9]
active: [3] 17.8 µM | [7] 11.7 µM | [10] 7.58 µM

CCCCCCCCOC(=O)c1cc(O)c(O)c(O)c1
active: [1] 39.3 µM | [2] 55 µM | [3] 20 µM | [4] 33.5 µM | [5] 37.5 µM | [6] 17.8 µM | [7] 15.1 µM | [10] 37.7 µM
inactive: [9]

Clc1ccccc1C(c1ccccc1)(c1ccccc1)n1ccnc1
active: [1] 34.5 µM | [3] 11.9 µM | [4] 11.8 µM | [5] 14.5 µM | [6] 8.64 µM | [7] 24.9 µM | [8] 8.78 µM | [9] 8.39 µM | [10] 18.3 µM
inactive: [2]

CN(C[C@@H](CC[N+]12CCC(C3CCCCC3)(CC1)CC2)c1ccc(Cl)c(Cl)c1)C(=O)c1cc(C(F)(F)F)cc(C(F)(F)F)c1
active: [1] 33.6 µM | [3] 12.9 µM | [4] 23.5 µM | [5] 13.3 µM | [6] 29.2 µM | [7] 16.5 µM | [8] 13 µM | [10] 29.1 µM
inactive: [2] | [9]

CCCCCCCCOc1ccc(C(=O)c2ccccc2)c(O)c1
inactive: [1] | [2] | [4] | [5] | [6] | [7] | [8] | [10]
active: [3] 28.7 µM | [9] 7.71 µM

CCCCOC(=O)CC(CC(=O)OCCCC)(OC(C)=O)C(=O)OCCCC
inactive: [1] | [2] | [3] | [4] | [5] | [6] | [7] | [8] | [9] | [10]

OC12N=C(c3ccccc3)SC1Cc1cc(Cl)ccc12 (centres undefined)
inactive: [1] | [2] | [5] | [6] | [7] | [8] | [9] | [10]
active: [3] 28.1 µM | [4] 15.3 µM

COc1ccc2cc(S(=O)(=O)N[C@H](CC(=O)N[C@H](Cc3ccc(CN4[C@H](C)CCC[C@@H]4C)cc3)C(=O)N(C)C(C)C)c3ccc4c(c3)OCO4)ccc2c1
active: [3] 20.8 µM | [5] 5.55 µM | [6] 10.8 µM | [7] 19.1 µM | [10] 19.1 µM
inactive: [1] | [2] | [4] | [8] | [9]

CC(O)CC(C)(C)O (centres undefined)
inactive: [1] | [2] | [3] | [4] | [5] | [6] | [7] | [8] | [9] | [10]

From PubChem BioAssay (EPA / NIEHS)
